# Screens from PubChem BioAssay.
# SARS PLpro yeast: blocks SARS-CoV papain-like protease in a yeast assay; S. cerevisiae expressing SARS-CoV PLpro, growth rescue; Potency, µM (doses to about 32.9 µM), usual class: activators; 0.19% of 330,000 active; calls by dose curve; further: nearly all actives have a fitted effect of over 55% in size
# Pf growth 96h: P. falciparum growth inhibition at 96 hour, primary screen for plastid delayed-death inhibitors; AID 504834; Potency, µM (titrated, usually from 28.7 µM), most hits filed as inhibitors; 6.9% of 320,000 active; P. falciparum luciferase reporter growth, 96 h
#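 Parasite growth measured via integrated firefly luciferase reporter in P. falciparum. Infected erythrocytes at 2% hematocrit, 0.05% parasitemia final were treated 96 hours at 37 C under 5% CO2, and luminescence was read.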
# Pf growth 48h: P. falciparum growth inhibition at 48 hours (one generation). AID 504832. Potency, µM (highest dose often 28.7 µM), most hits filed as inhibitors. P. falciparum luciferase growth in erythrocytes, 48 h. 5.9% of 310,000 active
#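 Parasite viability was followed by luminescence of a genomically integrated firefly luciferase. Cultures held 0.1% parasitemia at 2% hematocrit (final), incubated under 5% CO2 at 37 C.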
# AMA1 RON2 block: inhibitors of Plasmodium falciparum AMA1-RON2 interaction; Potency, µM (top dose mostly 58.2 µM), actives largely listed as inhibitors; 0.2% of 360,000 active; AlphaScreen AMA1-biotinylated RON2 peptide binding; AID 720542; further: nearly all actives have a fitted effect of over 45% in size
#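 AMA1 (3D7) with his tag at 25 nM final met compounds first, then biotinylated RON2 peptide at 25 nM; detection used donor plus acceptor beads, 10 µg/mL apiece, read by AlphaScreen after 30 min at room temperature.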
# Hits are given with their value; - = inactive; ? = inconclusive; . = no result shown; [ ] = remark or other dose. Compounds with a hit are over-represented: about 9.4% of the library has one in this group of screens. Unless noted, the call rests on the fitted dose curve; in most records, active means well fitted curve in the direction sought with a large enough effect; inconclusive means small, poorly fitted or top-dose-only effect, or another doubt; inactive means no such curve, though single readings can be large; an effect the other way counts as inactive or inconclusive.
SMILES,SARS PLpro yeast,Pf growth 96h,Pf growth 48h,AMA1 RON2 block
ON1C2CCCCC2N(O)C1c1ccccc1 (stereo not given),-,-,.,-
O=c1c2ccccc2ncn1-c1cccc(Cl)c1,?,-,-,-
COCCN(C(=O)CC1C(=O)NCCN1CC(c1ccccc1)c1ccccc1)C(C)C (stereo not given),-,10.4µM,?,-
COc1ccc(-c2cc(C(=O)N3CCOCC3)no2)cc1OC,-,1.3µM,-,?
COc1ccc(N(C(=O)Cn2nnc(-c3ccc(Cl)cc3)n2)C(C(=O)NCC2CCCO2)c2ccncc2)cc1 (stereo not given),-,?,-,-
CC(=O)c1cnn(-c2nc3c(C)cccc3s2)c1C,-,-,.,-
CCCc1nc2ccccc2c(C(=O)OC2CCOC2=O)c1CC (stereo not given),-,-,-,-
CCOC(=O)C1(Cc2cccc(F)c2)CCN(Cc2cnc(C)s2)CC1,-,2.33µM,?,-
COC(=O)C1=C(c2ccc(F)cc2OCc2ccccc2)C[C@@H]2CC[C@H]1N2C(=O)NC1CCCCC1,-,14.7µM,?,-
CC(=O)Nc1cccc(C(=O)OCc2csc(CC(=O)Nc3ccccc3C)n2)c1,-,?,9.3µM,-[11.6 µM]
COCCSc1nc(N)c(NC(=O)c2ccc(OC)cc2)c(=O)[nH]1,-,-,-,-
Cc1cccc(N(Cc2ccccc2)C(=O)CCl)c1,-,?,?,-
CCN(CC)c1ccc(/C=C(/C#N)c2nc3ccc(C)cc3[nH]2)c(OC(C)C)c1,-,10µM,?,-
CN(C)S(=O)(=O)c1ccc(NC(=O)c2cc3ccccc3o2)cc1,-,13.1µM,-,-
COc1ccccc1OCc1nc(C#N)c(NCc2ccco2)o1,-,11.7µM,-,-
CCOC(=O)CSc1nnc(CNc2ccc(Cl)cc2)n1-c1ccccc1,-,.,-,-
Cc1ccc(O)c(C2=NNC(c3ccc(Cl)cc3)C2)c1 (stereo not given),-,?,?,-
CCOC(=O)c1c(NC(=O)Cc2ccccc2)sc2c1CC(C)(C)NC2(C)C,-,0.928µM,?,-
CCN(CC)CCNCc1cc(Cl)c(OCC(=O)Nc2ccccc2)c(OC)c1,-,?,?,-
O=C1NC[C@@H](Cc2cccc3ccccc23)N(CC2(c3ccccc3)CC2)C1=O,-,13.1µM,11.7µM,-
Clc1ccc(-c2csc(N/N=C/c3ccc4c(c3)OCO4)n2)cc1,-,?,?,-
COc1cc(NC(=O)c2ccc(Br)o2)ccc1NC(=O)c1ccccc1Cl,-,.,10.4µM,-
O=C(CCl)N(Cc1ccccc1)c1ccccc1,-,?,10µM,-
Cc1c(C(=O)N2CCOCC2)cc(C(C)(C)C)n1-c1ccccc1,-,9.28µM,9.28µM,-
C=CCn1c(O)c(N=NC(=S)Nc2ccccc2F)c2ccccc21,-,-,?,-
SMILES,SARS PLpro yeast,Pf growth 96h,Pf growth 48h,AMA1 RON2 block
Cc1cc(C)cc(N(CCC#N)C(=O)CSc2ncnc3sccc23)c1,-,?,11.7µM,-
COc1cc(OC)cc(-c2c(C#Cc3ccsc3)c3cc(-c4ccc5c(c4)OCCO5)ccc3n2C)c1,-,2.62µM,?,-
COc1ccccc1C(=O)NC(=O)COC(=O)Cc1n[nH]c(=O)c2ccccc12,-,-,-,-
CC(C)(C)n1ncc2c(=O)n(Cc3ccccc3Br)cnc21,-,?,2.94µM,.
COc1ccc(N2CC(C)(C)[C@H](CC(=O)Nc3ccc(Br)cc3)C2=O)cc1,.,.,.,-
COC(=O)c1ccc(NC(=O)c2cccc(NC(=O)c3ccccc3)c2)cc1,-,8.3µM,-,-
O=[N+]([O-])c1ccc2nc(NCCCO)nc(-c3ccccc3)c2c1,-,11.7µM,?,-
COc1ccccc1CC(=O)N1CCN(CCc2ccccc2)CC1,-,?,-,-
Nc1c(C(=O)C2CC2)sc2nc3c(cc12)CCC3,-,-,-,-
Cc1ccccc1N(CC(=O)NCCSCc1ccccc1)S(C)(=O)=O,-,12µM,-,-
COc1cc(CNC(C)c2ccccc2)cc(Cl)c1OCC(=O)Nc1ccccc1 (stereo not given),-,?,11.7µM,-
COc1ccccc1NS(=O)(=O)c1cccc(C(=O)NCC(c2ccco2)N2CCCC2)c1 (stereo not given),-,15µM,12µM,-
c1ccc(N/N=C(\Cc2ncc[nH]2)c2ccccc2)cc1,-,9.3µM,?,-
CCOC(=O)Nc1ccc2c(c1)N(C(=O)CN(CC)CC)c1ccccc1CC2,-,?,?,-
CCOC(=O)C1=C(CN2CCN(C(=O)c3ccco3)CC2)NC(=O)NC1c1ccc(F)cc1 (stereo not given),-,-,10µM,-
Cc1ccc(Cn2nc(C)c(NC(=O)c3nn(C)cc3Cl)c2C)cc1,-,-,-,-
CCCCn1c(N)c(N(CC(C)C)C(=O)C2CCN(S(=O)(=O)c3ccc(Cl)cc3)CC2)c(=O)[nH]c1=O,-,9.28µM,9.28µM,-
COc1ccc(C(=O)N(CN2CCCC2=O)c2ccccc2OC)cc1OC,-,0.0041µM,-,-
Cc1ccn2c(NC(=O)c3ccco3)c(-c3ccccc3)nc2c1,-,4.15µM,-,-
c1ccc(C2C3=C(Nc4ncnn42)c2ccccc2CCC3)cc1 (stereo not given),-,5.22µM,-,-
COC(=O)C1=C(c2ccc(F)cc2OCc2ccccc2)C[C@@H]2CC[C@H]1N2C(=O)NC1CC1,-,?,?,-
COc1ccc(O)c(/C=N/NC(=O)CN2CCS(=O)(=O)CC2)c1,-,-,-,-
CN(C)c1ccc(/C=N/NC(=O)C(=O)/C=C2\NC3(CCCC3)Cc3ccccc32)cc1,-,2.62µM,?,-
CCOC(=O)C1Nc2ccc(Br)cc2C2C=CCC12 (stereo not given),-,13.1µM,?,-
CC(NC(=O)c1cccc(N2CCCC2=O)c1)c1ccc2c(c1)OCCO2 (stereo not given),-,11.7µM,?,-
SMILES,SARS PLpro yeast,Pf growth 96h,Pf growth 48h,AMA1 RON2 block
Cc1nn(C/C(C#N)=N\O)c(C)[n+]1N,?,.,-,-
Cc1cc(N2CCN(C)CC2)ccc1NC(=O)c1c2c(nc3ccccc13)CCN(Cc1ccccc1)C2,-,?,?,-
CN1CCN(CC(=O)Nc2c(C(=O)C3CC3)oc3ccccc23)CC1,-,-,-,-
COc1ccc(CNCCC(c2ccc(OC)cc2)c2ccccc2OC)cc1 (stereo not given),-,?,?,-
CN1CCC(=NNC(=O)CN(c2ccccc2)S(=O)(=O)c2ccccc2)CC1,-,-,-,-
CCCCN1C(=O)C(=O)NC[C@H]1Cc1cccc2ccccc12,.,.,.,-
Cc1ccc(N(C)S(=O)(=O)c2cccc(C(=O)NCC(c3ccco3)N3CCCC3)c2)cc1 (stereo not given),-,3.3µM,9.3µM,-
CCOC(=O)CNC(=O)N1CCCC(C(=O)c2ccc3c(c2)OCO3)C1 (stereo not given),-,11.7µM,-,-
COCCCNc1c2c(nc3nnnn13)CCCC2,-,?,-,-
